# Assay results from the supplement of paper PMC10037445.
# In all, about 2,900 compounds were measured (“IRF Lucia reporter activity, fold change vs agonist alone”: median about 0.9, highest 2% from about 2.8 on). The sample holds the highest values, similar compounds and a random draw of the others, so the mix is not that of the screen.
# How the values were obtained:
# [1] = system: RAW-Dual; assay: IRF Lucia reporter activity, fold change vs agonist alone; cytotoxicity flag (confluency mask): not cytotoxic; higher = enhanced IRF activity
# Outline: (§1)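 Reporter activity is given as fold change relative to agonist-alone wells. To measure it, 50 nL of library stock was pin-tooled onto RAW-Dual macrophages (50,000 cells/well, DMEM, 384-well plates), a PRR agonist followed 1 h later, and cells stayed at 37 °C, 5% CO2. Twenty hours on, supernatant was assayed for IRF (QuantiLuc luminescence) and NF-κB (QuantiBlue, 620 nm absorbance), and wells under 70% of agonist-control IncuCyte confluency in both mask sets were marked cytotoxic.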
# [2] = system: RAW-Dual; assay: IRF Lucia reporter activity, fold change vs agonist alone; higher = enhanced IRF activity; conditions: agonist: MPLA (TLR4) […]
# Outline: as §1
# [3] = system: RAW-Dual; assay: IRF Lucia reporter activity, fold change vs agonist alone; cytotoxicity flag (confluency mask): cytotoxic (confluency <70% of control); higher = enhanced IRF activity
# Outline: as §1
# [4] = agonist: 3'3'-cGAMP (STING) 10 ug/mL
# [5] = library stock concentration (final ~1000-fold dilution): 10 mM, cytotoxicity flag (confluency mask): not cytotoxic
# [6] = library stock concentration (final ~1000-fold dilution): 10 mM, cytotoxicity flag (confluency mask): cytotoxic (confluency <70% of control)
compound,measurement,setting,value
CC1CC(C(=O)O)C2CCC3(C)C(=CCC4C5(C)CCC(O)C(C)(C)C5CCC43C)C2C1C (stereo unspecified) (library stock concentration (final ~1000-fold dilution): 10 mM),IRF Lucia reporter activity,[1]; [4],0.973
same,IRF Lucia reporter activity,[1]; agonist: LPS (TLR4) 0.1 ug/mL,1.12
CC1CC(C(=O)O)C2CCC3(C)C(=CCC4C5(C)CCC(O)C(C)(C)C5CCC43C)C2C1C (stereo unspecified),IRF Lucia reporter activity,[2]; [5],1.06
Cc1[nH]c(C=C2C(=O)Nc3ccc(F)cc32)c(C)c1C(=O)NCCN1CCCC1 (library stock concentration (final ~1000-fold dilution): 2 mM),IRF Lucia reporter activity,[1]; [4],0.0313
same,IRF Lucia reporter activity,[1]; agonist: LPS (TLR4) 0.1 ug/mL,0.194
Cc1[nH]c(C=C2C(=O)Nc3ccc(F)cc32)c(C)c1C(=O)NCCN1CCCC1,IRF Lucia reporter activity,"[2]; library stock concentration (final ~1000-fold dilution): 2 mM, cytotoxicity flag (confluency mask): not cytotoxic",0.869
CC(c1ncncc1F)C(O)(Cn1cncn1)c1ccc(F)cc1F (stereo unspecified),IRF Lucia reporter activity,[2]; [5],0.639
CC(c1ncncc1F)C(O)(Cn1cncn1)c1ccc(F)cc1F (stereo unspecified) (library stock concentration (final ~1000-fold dilution): 10 mM),IRF Lucia reporter activity,[1]; [4],1.11
same,IRF Lucia reporter activity,[1]; agonist: LPS (TLR4) 0.1 ug/mL,0.893
CC1Cc2c([nH]c3ccccc23)C(c2c(F)cc(/C=C/C(=O)O)cc2F)N1CC(C)(C)F (stereo unspecified) (library stock concentration (final ~1000-fold dilution): 10 mM),IRF Lucia reporter activity,[1]; [4],1.14
same,IRF Lucia reporter activity,[1]; agonist: LPS (TLR4) 0.1 ug/mL,1.23
Cl.O=C(NC1CCNCC1)c1n[nH]cc1NC(=O)c1c(Cl)cccc1Cl (library stock concentration (final ~1000-fold dilution): 10 mM),IRF Lucia reporter activity,[3]; [4],0.0898
same,IRF Lucia reporter activity,[3]; agonist: LPS (TLR4) 0.1 ug/mL,0.581
CS(=O)(=O)O.CS(=O)(=O)O.Cc1ccc(C(=O)Nc2ccc(CN3CCN(C)CC3)c(C(F)(F)F)c2)cc1C#Cc1cnc2[nH]ncc2c1 (library stock concentration (final ~1000-fold dilution): 10 mM),IRF Lucia reporter activity,[3]; [4],0.00912
same,IRF Lucia reporter activity,[3]; agonist: LPS (TLR4) 0.1 ug/mL,0.0192
CS(=O)(=O)O.CS(=O)(=O)O.Cc1ccc(C(=O)Nc2ccc(CN3CCN(C)CC3)c(C(F)(F)F)c2)cc1C#Cc1cnc2[nH]ncc2c1,IRF Lucia reporter activity,[2]; [6],0.0201
COc1ccc(-c2cc3c(C)nc(N)nc3n(C3CCC(OCCO)CC3)c2=O)cn1 (stereo unspecified) (library stock concentration (final ~1000-fold dilution): 10 mM),IRF Lucia reporter activity,[3]; [4],0.282
same,IRF Lucia reporter activity,[3]; agonist: LPS (TLR4) 0.1 ug/mL,0.508
COc1ccc(-c2cc3c(C)nc(N)nc3n(C3CCC(OCCO)CC3)c2=O)cn1 (stereo unspecified),IRF Lucia reporter activity,[2]; [6],0.387
CCOC(=O)c1cnc2ccc(-c3cncc(NS(=O)(=O)c4ccccc4)c3)cn12 (library stock concentration (final ~1000-fold dilution): 10 mM),IRF Lucia reporter activity,[3]; [4],0.284
same,IRF Lucia reporter activity,[3]; agonist: LPS (TLR4) 0.1 ug/mL,4.78
Nc1nc2cc(-c3ccc4ncc(C(=O)N5CCOCC5)n4c3)ccc2o1 (library stock concentration (final ~1000-fold dilution): 10 mM),IRF Lucia reporter activity,[1]; [4],0.343
same,IRF Lucia reporter activity,[1]; agonist: LPS (TLR4) 0.1 ug/mL,1.04
CCOC(=O)c1cnc2ccc(-c3cncc(NS(=O)(=O)c4ccccc4)c3)cn12,IRF Lucia reporter activity,[2]; [6],4.46
COCCNCCc1cccc(Nc2ncc3c(n2)-c2ccccc2C(c2ccccc2F)C3)c1 (stereo unspecified) (library stock concentration (final ~1000-fold dilution): 10 mM),IRF Lucia reporter activity,[3]; [4],0.0166
same,IRF Lucia reporter activity,[3]; agonist: LPS (TLR4) 0.1 ug/mL,0.159
CN1CCC(c2c(O)cc(O)c3c(=O)cc(-c4ccccc4Cl)oc23)C1CO.Cl (stereo unspecified) (library stock concentration (final ~1000-fold dilution): 10 mM),IRF Lucia reporter activity,[3]; [4],0.00862
same,IRF Lucia reporter activity,[3]; agonist: LPS (TLR4) 0.1 ug/mL,0.0242
CN(CC1COCCO1)S(=O)(=O)Nc1ccc2ccc3ncc(-c4cnn(C)c4)cc3c(=O)c2c1 (stereo unspecified) (library stock concentration (final ~1000-fold dilution): 10 mM),IRF Lucia reporter activity,[1]; [4],0.306
same,IRF Lucia reporter activity,[1]; agonist: LPS (TLR4) 0.1 ug/mL,0.736
CN(CC1COCCO1)S(=O)(=O)Nc1ccc2ccc3ncc(-c4cnn(C)c4)cc3c(=O)c2c1 (stereo unspecified),IRF Lucia reporter activity,[2]; [5],0.63
COC(=O)C1=COC(OC2OC(CO)C(O)C(O)C2O)C2C1CC(O)C2C (stereo unspecified) (library stock concentration (final ~1000-fold dilution): 10 mM),IRF Lucia reporter activity,[1]; [4],1.08
same,IRF Lucia reporter activity,[1]; agonist: LPS (TLR4) 0.1 ug/mL,1.3
COC(=O)C1=COC(OC2OC(CO)C(O)C(O)C2O)C2C1CC(O)C2C (stereo unspecified),IRF Lucia reporter activity,[2]; [5],1.12
CCCc1cc(C)[nH]c(=O)c1CNC(=O)c1cc(-c2ccc(N3CCN(C)CC3)nc2)nc2c1cnn2C(C)C (library stock concentration (final ~1000-fold dilution): 10 mM),IRF Lucia reporter activity,[1]; [4],0.763
same,IRF Lucia reporter activity,[1]; agonist: LPS (TLR4) 0.1 ug/mL,1.35
CCN(C)S(=O)(=O)Nc1ccc(F)c(C(=O)c2c[nH]c3ncc(-c4cnc(C5CC5)nc4)cc23)c1F (library stock concentration (final ~1000-fold dilution): 10 mM),IRF Lucia reporter activity,[1]; [4],0.0563
same,IRF Lucia reporter activity,[1]; agonist: LPS (TLR4) 0.1 ug/mL,0.409
Cc1c(-c2ccccc2)oc2c(C(=O)OCCN3CCCCC3)cccc2c1=O.Cl,IRF Lucia reporter activity,"[2]; library stock concentration (final ~1000-fold dilution): 10 mM water, cytotoxicity flag (confluency mask): not cytotoxic",1.29
Cc1c(-c2ccccc2)oc2c(C(=O)OCCN3CCCCC3)cccc2c1=O.Cl (library stock concentration (final ~1000-fold dilution): 10 mM water),IRF Lucia reporter activity,[1]; [4],1.09
same,IRF Lucia reporter activity,[1]; agonist: LPS (TLR4) 0.1 ug/mL,0.892
